# Assay results published in PubChem BioAssay (NCATS).
# Values joined by “and” are separate entries in the source; they are usually repeats but may differ in a detail not shown here. Equal values may be shown once. Records with an inconclusive call do not appear. A call without a number means that no potency is given here. A structure can be active in one record and inactive in another. Values without a mark were called inactive. Active and inactive are the calls of the source. Unless noted, calls follow the shape of the dose curve; as a rule, active = well fitted curve in the direction sought with a large enough effect; inconclusive = small, poorly fitted or top-dose-only effect, or another doubt; inactive = no such curve, though single readings can be large; an effect the other way counts as inactive or inconclusive.
# What was measured:
# [1] = NCATS anti-infectives library activity on HEK293 viability as a counter-qHTS vs the C. elegans viability qHTS (AID 1745854);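 also: HEK293 cells exposed to compounds for 24 hr before the viability read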
# How it was run: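 HEK293 cells (1,500/well) exposed 24 hr at 37C to 1:5 titrations, up to 41.7 uM final; counter-screen to a C. elegans viability qHTS. Viability by CellTiter-Glo luminescence after 10 min at room temperature; digitonin as control.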
# [2] = target: Rap guanine nucleotide exchange factor 3 (Homo sapiens) (UniProt O95398); assay: Confirmatory qHTS for agonist of cAMP-regulated guanine nucleotide exchange factor 3 (EPAC1) (AID 1645881);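 also: EPAC1 catalysed release of BODIPY-GDP from Rap1B seen as fluorescence loss; nearly all actives have a fitted effect of over 75% in size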
# [3] = target: Rap guanine nucleotide exchange factor 4 (Homo sapiens) (UniProt Q8WZA2); assay: Confirmatory qHTS for antagonist of cAMP-regulated guanine nucleotide exchange factor 4 (EPAC2) (AID 1645885); also: nearly all actives have a fitted effect of over 25% in size; also: potency is read from the fitted curve at half-maximal effect
# [4] = target: Rap guanine nucleotide exchange factor 4 (Homo sapiens) (UniProt Q8WZA2); assay: Confirmatory qHTS for agonist of cAMP-regulated guanine nucleotide exchange factor 4 (EPAC2) (AID 1645884);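 also: nucleotide exchange releases bodipy-GDP from Rap1 and this lowers its fluorescence; nearly all actives have a fitted effect of over 65% in size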
# [5] = target: Rap guanine nucleotide exchange factor 3 (Homo sapiens) (UniProt O95398); assay: Counterscreen qHTS for antagonist of cAMP-regulated guanine nucleotide exchange factor 3 (EPAC1) (AID 1645888);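 also: fluorescence loss as bound BODIPY-GDP is released from Rap1B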
# How it was run: (§1)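 Rap1B-BODIPY-GDP 250 nM + GDP 50 uM; cpds 7-pt, final 9.74 nM–152 uM (activator mode) or from 7.32 nM upwards (inhibitor mode); RT; FI 480/540 nm at 5 and 30 min, then ± cAMP, reread.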
# [6] = NCATS anti-infectives library activity on the primary C. elegans qHTS viability assay (AID 1745855; calls by dose curve); conditions: C. elegans worm area imaging, day 7; at 41.8 µM (top of the series) unless noted
# How it was run: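 Viability read-out is GFP fluorescence of PE254-GFP-FLuc C. elegans, measured by laser cytometry (488 nm) at day 0, 3 and 7. Ten L1 worms per well were incubated 7 days at 21 °C with compounds and bacterial capsules in S medium.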
# [7] = Viability counterscreen for antagonist of constitutive androstane receptor (CAR) against the NCATS DSHEA and TCM libraries (AID 1794837);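 also: compound exposure lasted 24 h before viability reading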
# How it was run: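 HepG2-CYP2B6-hCAR cells (2,500/well) were allowed to attach for 5 h, then exposed to compounds with 48 uM CITCO for 24 h at 37C. Viability was read by CellTiter-Fluor fluorescence after 1 h.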
# [8] = Viability counterscreen for agonist of constitutive androstane receptor (CAR) against the NCATS DSHEA and TCM libraries (AID 1794838)
# How it was run: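 HepG2-CYP2B6-hCAR cells (2,500/well) attached 5 h, then got compounds plus 0.75 uM PK11195 final. After 24 h at 37C, viability read by CellTiter-Fluor fluorescence (Ex/Em 405/540 nm).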
# [9] = target: Nuclear receptor subfamily 1 group I member 3 (Homo sapiens) (UniProt Q14994); assay: Primary qHTS for agonist of constitutive androstane receptor (CAR) against the NCATS DSHEA and TCM libraries (AID 1794839);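 also: HepG2 cells expressing human CAR with a CYP2B6 reporter plus PK11195 antagonist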
# How it was run: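 HepG2-CYP2B6-hCAR cells (2,500/well) were attached for 5 h, then treated for 24 h at 37 °C with compounds plus 0.75 µM PK11195. Luciferase luminescence (ONE-Glo) was read, with CellTiter-Fluor viability (Ex/Em 405/540 nm).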
# [10] = target: Rap guanine nucleotide exchange factor 3 (Homo sapiens) (UniProt O95398); assay: Counterscreen qHTS for agonist of cAMP-regulated guanine nucleotide exchange factor 3 (EPAC1) (AID 1645889); also: nearly all actives have a fitted effect of over 40% in size
# How it was run: as §1
# Rap guanine nucleotide exchange factor 4 (Homo sapiens), sequence (Q8WZA2 whole entry, looked up): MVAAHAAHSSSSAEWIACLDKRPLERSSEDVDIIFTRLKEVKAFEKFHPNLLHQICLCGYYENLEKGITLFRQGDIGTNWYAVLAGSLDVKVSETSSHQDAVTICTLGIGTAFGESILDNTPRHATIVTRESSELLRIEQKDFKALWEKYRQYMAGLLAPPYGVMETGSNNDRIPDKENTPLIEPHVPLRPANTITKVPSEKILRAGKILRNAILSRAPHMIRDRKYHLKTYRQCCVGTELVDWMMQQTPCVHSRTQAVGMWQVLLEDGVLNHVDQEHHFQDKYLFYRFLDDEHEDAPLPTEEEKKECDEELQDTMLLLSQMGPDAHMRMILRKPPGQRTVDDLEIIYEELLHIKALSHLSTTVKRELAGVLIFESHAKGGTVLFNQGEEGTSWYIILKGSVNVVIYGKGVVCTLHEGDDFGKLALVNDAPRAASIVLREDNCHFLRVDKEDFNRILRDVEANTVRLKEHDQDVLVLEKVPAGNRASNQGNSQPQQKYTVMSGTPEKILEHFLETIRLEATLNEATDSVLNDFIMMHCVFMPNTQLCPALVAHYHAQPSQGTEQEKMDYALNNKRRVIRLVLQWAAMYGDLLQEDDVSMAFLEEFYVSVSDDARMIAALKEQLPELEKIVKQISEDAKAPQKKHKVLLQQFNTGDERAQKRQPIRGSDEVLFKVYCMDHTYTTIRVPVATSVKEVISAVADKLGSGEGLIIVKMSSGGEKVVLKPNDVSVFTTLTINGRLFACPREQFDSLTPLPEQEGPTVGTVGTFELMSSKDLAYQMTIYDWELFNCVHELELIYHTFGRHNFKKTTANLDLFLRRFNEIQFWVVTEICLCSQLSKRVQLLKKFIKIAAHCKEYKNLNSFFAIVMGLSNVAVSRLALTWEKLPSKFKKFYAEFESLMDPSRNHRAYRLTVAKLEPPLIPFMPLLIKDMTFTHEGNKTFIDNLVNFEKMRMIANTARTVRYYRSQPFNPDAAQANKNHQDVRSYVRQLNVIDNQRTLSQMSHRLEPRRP
# Rap guanine nucleotide exchange factor 3 (Homo sapiens), sequence (O95398 whole entry, looked up): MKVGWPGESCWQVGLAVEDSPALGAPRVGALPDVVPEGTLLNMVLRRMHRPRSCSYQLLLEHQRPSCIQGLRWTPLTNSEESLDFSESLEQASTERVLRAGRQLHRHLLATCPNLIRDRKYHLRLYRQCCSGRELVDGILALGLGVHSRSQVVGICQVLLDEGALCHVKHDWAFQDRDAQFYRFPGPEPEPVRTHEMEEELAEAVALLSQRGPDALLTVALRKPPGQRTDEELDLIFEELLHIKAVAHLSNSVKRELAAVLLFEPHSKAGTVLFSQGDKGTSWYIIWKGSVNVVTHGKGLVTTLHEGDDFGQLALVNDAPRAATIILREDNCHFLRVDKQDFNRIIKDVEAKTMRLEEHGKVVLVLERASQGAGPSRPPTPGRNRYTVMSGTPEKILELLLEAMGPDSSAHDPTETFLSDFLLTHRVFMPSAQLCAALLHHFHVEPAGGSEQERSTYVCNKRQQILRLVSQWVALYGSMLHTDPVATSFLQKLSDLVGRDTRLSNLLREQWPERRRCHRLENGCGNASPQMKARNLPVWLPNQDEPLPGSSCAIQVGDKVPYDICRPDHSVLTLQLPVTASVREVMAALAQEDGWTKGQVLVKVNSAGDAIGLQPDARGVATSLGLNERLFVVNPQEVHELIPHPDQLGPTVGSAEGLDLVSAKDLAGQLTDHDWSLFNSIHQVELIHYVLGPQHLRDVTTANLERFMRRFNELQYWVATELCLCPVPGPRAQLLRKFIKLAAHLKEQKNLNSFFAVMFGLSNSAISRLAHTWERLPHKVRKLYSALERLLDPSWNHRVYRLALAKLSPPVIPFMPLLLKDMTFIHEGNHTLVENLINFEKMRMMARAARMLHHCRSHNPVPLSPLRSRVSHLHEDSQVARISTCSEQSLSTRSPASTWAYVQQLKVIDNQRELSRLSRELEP
# Nuclear receptor subfamily 1 group I member 3 (Homo sapiens), sequence (Q14994 whole entry, looked up): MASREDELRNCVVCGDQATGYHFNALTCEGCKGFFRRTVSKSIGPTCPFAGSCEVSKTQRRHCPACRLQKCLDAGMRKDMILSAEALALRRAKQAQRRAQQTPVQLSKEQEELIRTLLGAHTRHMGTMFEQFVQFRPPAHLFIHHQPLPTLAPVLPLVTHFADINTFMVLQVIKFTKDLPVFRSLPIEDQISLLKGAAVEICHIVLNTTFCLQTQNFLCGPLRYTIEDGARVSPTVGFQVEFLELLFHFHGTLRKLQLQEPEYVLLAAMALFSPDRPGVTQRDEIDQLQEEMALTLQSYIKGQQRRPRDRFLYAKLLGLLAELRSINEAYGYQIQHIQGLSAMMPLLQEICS
compound,measurement,setting,value
O=C(Nc1ccccc1)OCC(CN1CCCCC1)OC(=O)Nc1ccccc1 (stereo not drawn),outcome,[1],inactive
C[C@H]1[C@H]2CC[C@H]3[C@@H]4CC=C5C[C@@H](N(C)C)CC[C@]5(C)[C@H]4CC[C@]23CN1C,"activity change, negative = cytotoxicity",[1],-25.4% [at 8.35 µM]
Oc1ccc(Cl)cc1Cc1cc(Cl)ccc1O,outcome,[2],inactive
same,Potency,[3],35 µM (active)
CC(=O)O[C@]1(C(C)=O)CC[C@H]2[C@@H]3C=C(C)C4=CC(=O)CC[C@]4(C)[C@H]3CC[C@@]21C,outcome,[1],inactive
C=C1c2cccc(O)c2C(O)=C2C(=O)[C@]3(O)C(O)=C(C(N)=O)C(=O)[C@@H](N(C)C)[C@@H]3[C@@H](O)[C@H]12,outcome,[2],inactive
same,outcome,[4],inactive
same,Potency,[3],inactive
same,outcome,[5],inactive
O=C(O)CCc1nc2ccccc2[nH]1,outcome,[1],inactive
same,outcome,[6],inactive
O=C1C(=O)c2ccccc2C(O)=C1C1CCC(c2ccc(Cl)cc2)CC1 (stereo not drawn),outcome,[1],inactive
same,outcome,[6],inactive
CCN(CC)CCNc1ccc(CO)c2sc3ccccc3c(=O)c12,outcome,[1],inactive
OC[C@H]1O[C@@H](Oc2ccc(O)cc2)[C@H](O)[C@@H](O)[C@@H]1O,outcome,[1],inactive
same,outcome,[6],inactive [at 83.3 µM]
CCCCCCCCCCC[C@@H](C[C@@H]1OC(=O)[C@H]1CCCCCC)OC(=O)[C@H](CC(C)C)NC=O,outcome,[1],inactive
CC(C)=CCOc1ccc(/C=C/C(=O)c2ccc(OCC=C(C)C)cc2OCC(=O)O)cc1,outcome,[2],inactive
same,outcome,[4],inactive
same,Potency,[3],39.3 µM (active)
CCOC(=O)C(C#N)=C(c1ccccc1)c1ccccc1,outcome,[2],inactive
same,outcome,[4],inactive
same,Potency,[3],49.4 µM (active)
COc1ccc(C(=O)c2ccccc2)c(O)c1,outcome,[2],inactive
same,outcome,[4],inactive
same,Potency,[3],31.2 µM (active)
C=C[C@H]1CN2CC[C@H]1C[C@@H]2[C@@H](O)c1ccnc2ccc(OC)cc12,outcome,[1],inactive
O=C(O)P(=O)(O)O,outcome,[1],inactive
CCCN(CCC)S(=O)(=O)c1ccc(C(=O)O)cc1,outcome,[1],inactive
Cl/C(=C\n1cncn1)c1ccc(Cl)cc1Cl,outcome,[2],inactive
same,outcome,[4],inactive
same,Potency,[3],inactive
COc1cc(C(=O)NCc2ccc(OCCN(C)C)cc2)cc(OC)c1OC,outcome,[1],inactive
COc1ccc(C(Cl)=C(c2ccc(OC)cc2)c2ccc(OC)cc2)cc1,outcome,[2],inactive
same,outcome,[4],inactive
same,Potency,[3],7.84 µM (active) and 2.31 µM (active)
CC(C)Nc1cccnc1N1CCN(C(=O)c2cc3cc(NS(C)(=O)=O)ccc3[nH]2)CC1,outcome,[1],inactive
CC1(COc2ccc(CC3SC(=O)NC3=O)cc2)CCCCC1 (stereo not drawn),outcome,[2],inactive
same,outcome,[4],inactive
same,Potency,[3],44.1 µM (active)
CCc1oc2ccccc2c1C(=O)c1cc(I)c(O)c(I)c1,outcome,[2],inactive
same,outcome,[4],inactive
same,Potency,[3],27.8 µM (active)
COc1ccc(C(=O)c2ccccc2O)c(O)c1,outcome,[2],inactive
same,outcome,[4],inactive
same,Potency,[3],44.1 µM (active)
CCCCCCCCCCCCCCCC(=O)O,outcome,[7],inactive
same,outcome,[8],inactive
same,outcome,[9],inactive
CCc1oc2ccccc2c1C(=O)c1cc(Br)c(O)c(Br)c1,outcome,[2],inactive
same,outcome,[4],inactive
same,Potency,[3],27.8 µM (active)
same,"activity change, negative = inhibition",[3],-17.2% [at 12.7 µM]
same,outcome,[5],inactive
same,outcome,[10],inactive
CO[C@H]1C=CO[C@@]2(C)Oc3c(C)c(O)c4c(O)c(c(/C=N/N5CCN(C)CC5)c(O)c4c3C2=O)NC(=O)/C(C)=C\C=C[C@H](C)[C@H](O)[C@@H](C)[C@@H](O)[C@@H](C)[C@H](OC(C)=O)[C@@H]1C,outcome,[2],inactive
same,outcome,[4],inactive
same,Potency,[3],44.1 µM (active)
